The supplement of paper PMC3414501
Where a name gives a salt, the structure may show the parent alone.

test system: S. cerevisiae NKY1551 his4x/his4B, sporulating; experiment: HIS4 meiotic recombination assay sensitivity score (z-score vs DMSO controls); higher = stronger inhibition of sporulation/recombination, active = hit call of the paper; conditions: stock concentration (mM, diluted 1:100): 7.3;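 active = HIS4 sensitivity z-score above 5 vs DMSO controls; inactive = score 5 or below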
Procedure: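 NIH Clinical Collection compounds were added 1:100 from stock (about 100 µM final) to S. cerevisiae. Growth: average doubling time (AvgG) over 24 h of BY4741 (wild-type) or AD1-9 (drug-efflux-pump deficient) in rich media. HIS4: the his4x/his4B heteroallelic recombination reporter strain (SK1) was sporulated 5 h with compound at 30°C, then colony density was read on -his plates after 48 h. Sensitivity score = (compound − mean of 8 DMSO controls)/SD of DMSO controls. Hit cutoffs are >2 for growth and >5 for sporulation.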

| SMILES | HIS4 meiotic recombination assay sensitivity score |
| --- | --- |
| CN1[C@@H]2CC(OC(=O)[C@H](CO)c3ccccc3)C[C@H]1[C@@H]1O[C@@H]12 (stereo not given in full) | -0.64 (inactive) |

same assay, conditions: stock concentration (mM, diluted 1:100): 7.6

| SMILES | HIS4 meiotic recombination assay sensitivity score |
| --- | --- |
| CN1CC[C@]23CCCC[C@H]2[C@H]1Cc1ccc(O)cc13 [Levorphanol tartrate] | -1.13 (inactive) |

same assay, conditions: stock concentration (mM, diluted 1:100): 8.2

| SMILES | HIS4 meiotic recombination assay sensitivity score |
| --- | --- |
| COc1ccc2c(c1)[C@]13CCCC[C@@H]1[C@H](C2)N(C)CC3 [Dextromethorphan hydrobromide] | 5.52 (active) |

same assay, conditions: stock concentration (mM, diluted 1:100): 8.6

| SMILES | HIS4 meiotic recombination assay sensitivity score |
| --- | --- |
| CCOC(=O)C1(c2ccccc2)CCN(CCC(C#N)(c2ccccc2)c2ccccc2)CC1 [Diphenoxylate] | 0.41 (inactive) |

same assay, conditions: stock concentration (mM, diluted 1:100): 8.7

| SMILES | HIS4 meiotic recombination assay sensitivity score |
| --- | --- |
| CC(=O)O[C@H]1C[C@@H]2CC[C@@H]3[C@H](CC[C@@]4(C)[C@H]3C[C@H]([N+]3(C)CCCCC3)[C@@H]4OC(C)=O)[C@@]2(C)C[C@@H]1[N+]1(C)CCCCC1 [Pancuronium] | -0.44 (inactive) |

same assay, conditions: stock concentration (mM, diluted 1:100): 8.9

| SMILES | HIS4 meiotic recombination assay sensitivity score |
| --- | --- |
| COc1ccc(C(CN(C)C)C2(O)CCCCC2)cc1 (stereo not given) [Venlafaxine hydrochloride] | 1 (inactive) |

same assay, conditions: stock concentration (mM, diluted 1:100): 9

| SMILES | HIS4 meiotic recombination assay sensitivity score |
| --- | --- |
| Cc1ncc2n1-c1ccc(Cl)cc1C(c1ccccc1F)=NC2 [Midazolam hydrochloride] | 4.65 (inactive) |

same assay, conditions: stock concentration (mM, diluted 1:100): 9.8

| SMILES | HIS4 meiotic recombination assay sensitivity score |
| --- | --- |
| CN1CC[C@]2(c3cccc(O)c3)Cc3nc4ccccc4cc3C[C@H]2C1 | 0.28 (inactive) |

same assay, conditions: stock concentration (mM, diluted 1:100): 9.9

| SMILES | HIS4 meiotic recombination assay sensitivity score |
| --- | --- |
| CCCCCCCCCOc1ccc2[nH]cc(CCN)c2c1 [5-Nonyloxytryptamine] | -2.09 (inactive) |

same assay, conditions: stock concentration (mM, diluted 1:100): 10

| SMILES | HIS4 meiotic recombination assay sensitivity score |
| --- | --- |
| O=C1Nc2ccc(Cl)cc2C(c2ccccc2Cl)=NC1O (stereo not given) [Lorazepam] | 0.95 (inactive) |
| CNC1CC(c2ccc(Cl)c(Cl)c2)c2ccccc21 (stereo not given) [Indatraline] | -0.83 (inactive) |
| C[N+]1(C)CCN(c2ccccc2)CC1 [Dimethylphenylpiperazinium Iodide] | -0.3 (inactive) |
| C[C@]12CC[C@H]3[C@@H](CCC4=CC(=O)CC[C@@H]43)[C@@H]1CC[C@@H]2O [19-Nortestosterone] | 1.09 (inactive) |
| O=C1CN=C(c2ccccc2)c2cc([N+](=O)[O-])ccc2N1 [Nitrazepam] | -0.13 (inactive) |
| CN=C1CN(O)C(c2ccccc2)=c2cc(Cl)ccc2=N1 [Chlordiazepoxide] | -1.07 (inactive) |
| Cc1nnc2n1-c1ccc(Cl)cc1C(c1ccccc1)=NC2 [Alprazolam] | 1.57 (inactive) |
| CC(O)(CS(=O)(=O)c1ccc(F)cc1)C(=O)Nc1ccc(C#N)c(C(F)(F)F)c1 (stereo not given) [Bicalutamide] | -0.62 (inactive) |
| Oc1ccc2c3c1O[C@H]1c4[nH]c5ccccc5c4C[C@@]4(O)[C@@H](C2)N(CC2CC2)CC[C@]314 [Naltrindole] | -0.51 (inactive) |
| CCN(CC)CCOC(=O)C(O)(c1ccccc1)c1ccccc1 [Benactyzine hydrochloride] | -0.53 (inactive) |
| CCCN1C[C@H](CSC)C[C@@H]2c3cccc4[nH]cc(c34)C[C@H]21 [Pergolide mesylate] | -0.45 (inactive) |
| CCN(C(C)=O)c1cccc(-c2ccnc3c(C#N)cnn23)c1 [Zaleplon] | -0.58 (inactive) |
| COc1ccc(CCN)cc1OC [Homoveratrylamine] | -1.74 (inactive) |
| OC1CCCCC1N1CCC(c2ccccc2)CC1 (stereo not given) [Vesamicol hydrochloride] | -0.31 (inactive) |
| C[C@H]1CCC[C@H](O)CCCCCc2cc(O)cc(O)c2C(=O)O1 [Zeranol] | -1.27 (inactive) |
| c1ccc(Cn2ccnc2)cc1 [1-Benzylimidazole] | -0.23 (inactive) |
| O=c1c2ccccc2[se]n1-c1ccccc1 [Ebselen] | -0.37 (inactive) |
| CN1C(=O)CN=C(c2ccccc2)c2cc(Cl)ccc21 [Diazepam] | 2.18 (inactive) |
| C[C@]12CCC(=O)C=C1CC[C@@H]1[C@@H]2CC[C@@]2(C)[C@H]1CC[C@]2(C)O [Methyltestosterone] | 2.7 (inactive) |
| c1cncc([C@@H]2CCCN2)c1 [Nornicotine] | -1.18 (inactive) |
| FC(F)(F)c1cccc(N2CCNCC2)c1 | 8.84 (active) |
| CC[C@]1(O)CC[C@H]2[C@@H]3CCC4=CCCC[C@@H]4[C@H]3CC[C@@]21C [Ethylestrenol] | 1.02 (inactive) |
| C#CCN(C)[C@H](C)Cc1ccccc1 [Selegiline] | 0.06 (inactive) |
| CCCCC/C=C\C/C=C\C/C=C\C/C=C\CCCC(=O)Nc1ccc(O)cc1 | -0.8 (inactive) |
| Oc1ccc2c3c1O[C@H]1[C@@H](O)CC[C@@]4(O)[C@@H](C2)N(CC2CCC2)CC[C@]314 [Nalbuphine] | -0.56 (inactive) |

same assay, conditions: stock concentration (mM, diluted 1:100): 10.1

| SMILES | HIS4 meiotic recombination assay sensitivity score |
| --- | --- |
| CC[C@@H](C(N)=O)N1CCCC1=O [Levetiracetam] | -0.77 (inactive) |
| C[C@]12CCC(=O)C[C@@H]1CC[C@@H]1[C@@H]2CC[C@@]2(C)[C@H]1CC[C@]2(C)O [Mestanolone] | -0.62 (inactive) |
| C[C@]12C/C(=C/O)C(=O)C[C@@H]1CC[C@@H]1[C@@H]2CC[C@@]2(C)[C@H]1CC[C@]2(C)O [Oxymetholone] | 8.48 (active) |
| C[C@]12CC[C@H](O)CC1=CC[C@@H]1[C@@H]2CC[C@@]2(C)[C@H]1CC[C@]2(C)O [Methylandrostenediol] | -1.02 (inactive) |
| COc1ccc2[nH]cc(C3=CCNCC3)c2c1 | 3.92 (inactive) |

same assay, conditions: stock concentration (mM, diluted 1:100): 11.3

| SMILES | HIS4 meiotic recombination assay sensitivity score |
| --- | --- |
| CC(C)CC(N(C)C)C1(c2ccc(Cl)cc2)CCC1 (stereo not given) [Sibutramine] | 1.61 (inactive) |
